We go through 37 molecules from PubChem BioAssay (NCATS).

Each structure is given as a SMILES string. Records with an inconclusive call do not appear. Calls of active or inactive are those of the source. Calls follow the shape of the dose curve; as a rule, active = well fitted inhibition curve with a large enough effect; inconclusive = small, poorly fitted or top-dose-only effect; inactive = flat fitted curve, though single readings scatter. Where a SMILES comes first, the peptide text is derived from it. [ ]: non-standard residue; d: D form. pGlu = O=C1CC[C@@H](C(=O)O)N1
Also: nearly all actives have a fitted effect of over 60% in size.

The test system of one assay is KB-3-1. As to the kind of experiment: Cytotoxic Profiling of Annotated Libraries Using Quantitative High-Throughput Screening (AID 1296008). Also: potency is read from the fitted curve at half-maximal effect. As to max response: % is scaled to controls: 0 for no effect and ±100 for the full control effect. The conditions noted are these: Five cell lines viability, CellTiter-Glo ATP luminescence, 48-72 h; max response: hits give low values. The procedure, abridged: (§1)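 Cytotoxicity was measured as CellTiter-Glo ATP luminescence, read after 10 min at room temperature. Compound treatment of the cells lasted 48 or 72 hr at 37 degrees Celsius in a qHTS format.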
For orientation: ATP-based viability assays read luminescence as a measure of living cells.
On to `COC(=O)c1c(Cl)c(Cl)c(C(=O)OC)c(Cl)c1Cl`, for which the max response is -7.26% (inactive). On the same count and under the same terms, next, `C[C@H](CN1CCCC1)C(=O)c1ccc(C(F)(F)F)cc1`: 4.58% (inactive). As to `O=C(O)Cc1ccccc1Oc1ccc(Cl)cc1Cl`, the call was inactive.

Turning to `CCCCCCCCCCCCCCCCCCNC(=O)OC1CCN(C(=O)OC[C@H](COC(=O)N(Cc2cccc[n+]2CC)C(=O)c2ccccc2OC)OC)CC1`, the Potency was 6.51 µM (active). As to `CN1[C@@H]2CC[C@H]1CC(NC(=O)n1c(=O)[nH]c3ccccc31)C2` (stereo not given in full), the max response is -6.43% (inactive). The same measure, in the same setting: next, `O=C(Nc1ccc(S(=O)(=O)N2CCOCC2)cc1)c1cc(Cl)ccc1NS(=O)(=O)c1ccc(Cl)s1`: -23.1% (inactive).

For `CN(C)C(=O)CNC(=O)Cc1ccccc1`, the call was inactive. For `c1ccc2occc2c1`, the max response was -9.71% (inactive). Take `CO[C@@H]1[C@@H](OC)[C@H](C)[C@@](O)(CC(=O)O)O[C@H]1[C@H](C)[C@H]1O[C@@]2(CC[C@@](C)([C@H]3CC[C@@](C)([C@@H]4O[C@@H]([C@H]5O[C@](C)(O)[C@H](C)C[C@@H]5C)C[C@@H]4OC4C[C@H](OC)[C@@H](OC)[C@H](C)O4)O3)O2)C[C@H](O)[C@H]1C` (stereo not given in full): the Potency was 16.4 µM (active).

The subject of the next assay is NIH3T3. Described as above. Particulars: Five cell lines viability, CellTiter-Glo ATP luminescence, 48-72 h; max response: hits give low values. The procedure, abridged:
as §1
For `Cc1ccc(C(=O)C(=O)O)cc1C`, the max response was 2.73% (inactive).

As to `Nc1cc(C(F)(F)F)ccc1S`, the outcome was inactive. On the same count and under the same terms, next, `NS(=O)(=O)c1ccc(N2CCCCS2(=O)=O)cc1`: “inactive”; `COc1cc2c(cc1OC)C(=O)CC2`: “inactive”.

Regarding `COC(=O)c1c(Cl)c(Cl)c(C(=O)OC)c(Cl)c1Cl`, the max response was -9.58% (inactive). For the molecule `Cc1ccc(C(C)OC(=O)C2(C)CCC(C(=O)O)C2(C)C)cc1` (stereo not given), the result was inactive. Take `Cc1cc(O)c(C)c(C)c1O`: the result was inactive. On to `COCCOCC(OC)OC`, for which the max response was 1.4% (inactive). Same read-out and setting: next, `CC(C)NC(=O)c1ccc(C=O)cc1`: 3.81% (inactive); `C[C@H](CN1CCCC1)C(=O)c1ccc(C(F)(F)F)cc1`: -14.5% (inactive); `COCCc1ccc(OCC2CO2)cc1` (stereo not given): -4.27% (inactive). The same measure, in the same setting: next, `CCCCCOc1ccccc1/C(=C\SC)n1ccnc1`: -29.1% (inactive); `O=C1CCCc2c(O)cccc21`: -15.1% (inactive); `O=C(O)Cc1ccccc1Oc1ccc(Cl)cc1Cl`: -11.6% (inactive). For `CC(CC(C#N)(c1ccccc1)C(C)C)N(C)C` (stereo not given), the outcome was inactive. With `CNC(=O)c1cnn(-c2nc(N)c3ncn([C@@H]4O[C@H](CO)[C@@H](O)[C@H]4O)c3n2)c1`, the max response was -3.79% (inactive). Take `COC(=O)CCCCC(CCSS/C(CCO)=C(\C)N(C=O)Cc1cnc(C)nc1N)SC(C)=O` (stereo not given): the outcome was inactive. On to `Oc1ccccc1-c1nnco1`, for which the max response is 1.39% (inactive). As to `Nc1ccc2c(c1)CN1C(=O)c3ccccc3C1=N2`, the Potency is 7.31 µM (active). `CCN1CCCC1CN` (stereo not given): the max response is -1.87% (inactive). As for `CO[C@@]1(NC(=O)CSC[C@@H](N)C(=O)O)C(=O)N2C(C(=O)O)=C(CSc3nnnn3C)CS[C@@H]21`, the max response is -3.38% (inactive). On the same count and under the same terms, the value for `CCOC(=O)NNc1nncc2ccccc12` was 3.89% (inactive). Take `Cc1oc(-c2ccccc2)nc1CCC(=O)c1ccc(CC2SC(=O)NC2=O)cc1` (stereo not given): the max response was -0.446% (inactive). Regarding `CCCCN(CCN(CCCC)C(=O)N1CCOCC1)C(=O)N1CCOCC1`, the max response is -9.41% (inactive). Consider `CCN(CC)CCN`, for which the max response is -0.486% (inactive). Consider `CN1[C@@H]2CC[C@H]1CC(NC(=O)n1c(=O)[nH]c3ccccc31)C2` (stereo not given in full), for which the max response was 1.08% (inactive). Turning to `O=C(Nc1ccc(S(=O)(=O)N2CCOCC2)cc1)c1cc(Cl)ccc1NS(=O)(=O)c1ccc(Cl)s1`, the molecule was called inactive. With `Nc1ncnc2c1ncn2Cc1c(F)cccc1Cl`, the molecule was classed as inactive. As for `CN(C)C(=O)CNC(=O)Cc1ccccc1`, the max response was -5.07% (inactive). Still for that read-out and setting: the value for `CCNC(=O)[C@@H]1CCCN1C(=O)[C@H](CCCN=C(N)N)NC(=O)[C@H](CC(C)C)NC(=O)CNC(=O)[C@H](Cc1ccc(O)cc1)NC(=O)[C@H](CO)NC(=O)[C@H](Cc1c[nH]c2ccccc12)NC(=O)[C@H](Cc1cnc[nH]1)NC(=O)[C@@H]1CCC(=O)N1` ([pGlu]HWSYGLRP-NHEt) was -1.57% (inactive). The same measure, in the same setting: the value for `c1ccc2occc2c1` was -3.85% (inactive).

For the molecule `CCCCCCCCCCCCCCCCCCN(C)C`, the max response is 0.657% (inactive). As for `CO[C@@H]1[C@@H](OC)[C@H](C)[C@@](O)(CC(=O)O)O[C@H]1[C@H](C)[C@H]1O[C@@]2(CC[C@@](C)([C@H]3CC[C@@](C)([C@@H]4O[C@@H]([C@H]5O[C@](C)(O)[C@H](C)C[C@@H]5C)C[C@@H]4OC4C[C@H](OC)[C@@H](OC)[C@H](C)O4)O3)O2)C[C@H](O)[C@H]1C` (stereo not given in full), the Potency was 6.68 µM (active). Consider `NS(=O)(=O)c1cc2c(cc1Cl)CN(C1CCCCC1)C2=O`, for which the max response is 4.87% (inactive).

The next assay deals with HACAT. As to the kind of experiment: qHTS assay to identify novel small-molecules to repurpose for Merkel cell carcinoma treatment (AID 1296009). Particulars: MCC and control cell lines, CellTiter-Glo viability, 72 h; at 44.8 µM (top of the series) unless noted. In short, it runs like this: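 After compound transfer in DMSO, plates were kept 72 hr at 37 degree celsius. Luminescent ATP signal from CellTiter-Glo served as viability measure, normalized against DMSO and no-cell controls.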
On the technique in general: Quantitative high-throughput screening tests each substance at several concentrations.
With `Nc1cc(C(F)(F)F)ccc1S`, the result was inactive. Same read-out and setting: next, `NS(=O)(=O)c1ccc(N2CCCCS2(=O)=O)cc1`: “inactive”; `COc1cc2c(cc1OC)C(=O)CC2`: “inactive”.

Regarding `Cc1ccc(C(C)OC(=O)C2(C)CCC(C(=O)O)C2(C)C)cc1` (stereo not given), the molecule was called inactive. On the same count and under the same terms, next, `Cc1cc(O)c(C)c(C)c1O`: “inactive”; `COCCOCC(OC)OC`: “inactive”. The same measure, in the same setting: the value for `CC(C)NC(=O)c1ccc(C=O)cc1` was “inactive”; that for `O=C1CCCc2c(O)cccc21` was “inactive”. Consider `CC(CC(C#N)(c1ccccc1)C(C)C)N(C)C` (stereo not given), for which the result was inactive. With `CCC1=C[C@@H]2CN(C1)Cc1c([nH]c3ccccc13)[C@@](C(=O)OC)(c1cc3c(cc1OC)N(C)[C@H]1[C@@](O)(C(=O)OC)[C@H](OC(C)=O)[C@]4(CC)C=CCN5CC[C@]31[C@@H]54)C2`, the result was inactive. With `COC(=O)CCCCC(CCSS/C(CCO)=C(\C)N(C=O)Cc1cnc(C)nc1N)SC(C)=O` (stereo not given), the molecule was called inactive.

With `Oc1ccccc1-c1nnco1`, the call was inactive.

With `CO[C@@]1(NC(=O)CSC[C@@H](N)C(=O)O)C(=O)N2C(C(=O)O)=C(CSc3nnnn3C)CS[C@@H]21`, the molecule was called inactive. Still for that read-out and setting: the value for `CCOC(=O)NNc1nncc2ccccc12` was “inactive”; that for `Cc1oc(-c2ccccc2)nc1CCC(=O)c1ccc(CC2SC(=O)NC2=O)cc1` (stereo not given) was “inactive”; that for `CCCCN(CCN(CCCC)C(=O)N1CCOCC1)C(=O)N1CCOCC1` was “inactive”. As to `CCC(=O)O[C@]1(C(=O)COC)[C@@H](C)C[C@H]2[C@@H]3CCC4=CC(=O)C=C[C@]4(C)C3(F)[C@@H](O)C[C@@]21C` (stereo not given in full), the molecule was called inactive.
